Most compounds without a hit are left out; they make up all but 3.4% or so of the library.
TEAD-YAP inh – TEAD-YAP interaction inhibition; 640,000 compounds, 1.4% hits; HEK-TIYL cells, TEAD-Gal4/YAP UAS-luciferase luminescence; inhibition, % at 9.12 µM; in the data active means inhibition above about 32%;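 further: 0% = median of test compound wells and 100% = reference inhibitor wells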
FBW7 act – activators of human E3 ligase FBW7 | Q969H0 | AlphaScreen FBW7–phospho-cyclin E peptide binding, activator screen | normalized activity (activation), % at 26.1 µM | 650,000 compounds, 0.13% hits; in the data active means normalized activity above about 1.9%;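 further: purified mutant Fbw7 with reduced substrate affinity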
MITF inh – human MITF inhibition, primary screen; O75030; AlphaScreen MITF homodimerization, bead proximity signal; inhibition, % at 2.6 µM; 650,000 compounds, 0.91% hits; in the data active means inhibition above about 50%;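 further: 0% = vehicle wells with protein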
Target sequence (O75030 whole entry, looked up): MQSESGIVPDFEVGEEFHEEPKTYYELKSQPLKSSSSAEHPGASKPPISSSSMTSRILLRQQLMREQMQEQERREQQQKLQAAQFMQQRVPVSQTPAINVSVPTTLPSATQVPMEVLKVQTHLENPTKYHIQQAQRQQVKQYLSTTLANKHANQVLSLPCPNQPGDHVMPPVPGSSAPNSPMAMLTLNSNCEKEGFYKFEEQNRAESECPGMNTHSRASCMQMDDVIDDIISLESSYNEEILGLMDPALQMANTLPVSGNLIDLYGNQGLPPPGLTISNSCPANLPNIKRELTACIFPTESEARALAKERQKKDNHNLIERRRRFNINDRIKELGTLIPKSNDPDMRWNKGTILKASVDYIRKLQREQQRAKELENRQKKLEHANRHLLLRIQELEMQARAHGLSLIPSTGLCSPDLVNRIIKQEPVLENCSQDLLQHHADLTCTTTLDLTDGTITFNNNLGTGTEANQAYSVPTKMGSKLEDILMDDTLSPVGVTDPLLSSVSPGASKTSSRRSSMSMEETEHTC
GPR151 activ – activators of human GPR151; 650,000 compounds, 1% hits; PathHunter beta-arrestin GPR151 cells, luminescence; AID 1508602; Q8TDV0; activation, % at 11.2 µM; in the data active means activation above about 4.9%;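 further: 0% = median of compound wells and 100% = cells with positive control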
MITF confirm – human MITF inhibition, confirmation | AlphaScreen MITF homodimerization, biotin/His-MITF beads | shares compounds with MITF inh | 4,700 compounds, 16% hits | inhibition, % at 2.6 µM | AID 1259372;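 active means inhibition above a cutoff derived from the DMSO control wells, cut at about 28% in these data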;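 further: 0% = MITF dimer wells with DMSO only; inhibitors lower the bead chemiluminescence by keeping MITF from dimerizing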
AS interf DR – optically interferes with AlphaScreen signal in dose response; AlphaScreen optical interference counterscreen, cell-free; 480 compounds, 6% hits; IC50, µM; shares compounds with MITF inh; call rule not given here
AS interf ctr – counter-screen: compounds optically interfering with AlphaScreen. shares compounds with MITF inh. LysRS AlphaScreen counterscreen, signal interference, triplicate. inhibition, % at 2.6 µM. 4,700 compounds, 7.6% hits. AID 1259376;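 active means inhibition above a cutoff derived from the DMSO control wells, cut at about 30% in these data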
Active calls of the source: *; . = no result shown.

SMILES	TEAD-YAP inh	FBW7 act	MITF inh	GPR151 activ	MITF confirm	AS interf ctr	others
Cc1nc(N2CCCCC2)c2ccsc2n1	-1	0	92*	2	1	-4
O=C(NC1CC1)c1ccnc(-c2cccs2)c1	-15	0	66*	0	11	6
COc1ccc(S(=O)(=O)NC(C)C(=O)Nc2ccccc2)cc1 (stereo unspecified)	0	0	16	0	.	.
Cc1ccc(N2C(=O)N(CC(=O)Nc3ccccc3OC(F)F)C(=O)C2C)cc1 (stereo unspecified)	-8	0	13	1	.	.
CCOc1ccccc1N1CCN(Cc2ccoc2)CC1	2	0	53*	0	4	-2
CCOC(=O)c1cccc(NC(=O)C(CCSC)NC(=O)C2CCC(C)CC2)c1 (stereo unspecified)	-5	0	-5	0	.	.
FC(F)(F)c1cccc(CNc2nc(Nc3ccncc3)nc3c2ncn3-c2ccsc2)c1	-4	0	2	1	.	.
CCC(C)c1ccccc1OCCNC(C)C (stereo unspecified)	10	0	85*	0	-10	-1
CC1CCCC(N2CCN(Cc3cccc(F)c3)CC2)C1 (stereo unspecified)	-1	0	69*	-1	-3	-7
CCN(CCN(C)C)Cc1ccc(F)cc1F	1	0	60*	0	-6	-2
N#C/C(=C(/O)COC(=O)c1cc(=O)[nH]c2ccccc12)c1nc2ccccc2[nH]1	-1	0	3	0	.	.
O=C(CCN1C(=O)c2cccnc2C1=O)N1CCN(c2cccc(Cl)c2)CC1	-14	0	12	0	.	.
COc1ccc(S(=O)(=O)N(Cc2cc3ccc(C)cc3[nH]c2=O)CC2CCCO2)cc1 (stereo unspecified)	12	0	69*	-1	10	17
CC(C)(CN)c1nc(-c2ccc(Cl)c(O)c2)c(-c2ccnc(N)n2)[nH]1	.	.	.	1	.	.
CCOc1cc2c(cc1OC)C(c1ccc(CC)cc1)NCC2 (stereo unspecified)	5	1	-12	-1	.	.
COC(=O)Nc1ccc(S(=O)(=O)N2CCC(C)CC2)cc1	2	0	75*	1	7	19
O=C(COC(=O)c1c[nH]c(=O)[nH]c1=O)Nc1ccc(I)cc1	26	0	-9	4	.	.
Cc1c(Cl)cccc1N(CC(=O)Nc1ccccc1Cl)S(C)(=O)=O	5	0	-11	0	.	.
COc1ccc(Br)cc1CN1CCN(S(=O)(=O)Cc2ccccc2)CC1	16	0	62*	-1	6	26
Cc1cccc(Cl)c1OCCOCCNC(C)(C)C	7	0	44	0	.	.
COc1ccc(CN2CCN(Cc3ccc(OC)c(OC)c3)CC2)c(OC)c1	1	0	66*	1	10	6
COc1ccc(CN2CCN(Cc3c[nH]c4ccccc34)CC2)c(OC)c1OC	3	0	62*	0	6	7
COc1cccc(COC(=O)Nc2cc(F)c(-c3cn[nH]c3)cc2OCCN(C)C)c1	-5	1	80*	0	47*	5
COc1ccc(-c2cn(C(=O)Nc3ccc(Cl)cc3)nc2N)c(OC)c1	6	0	5	2	.	.
O=C(CN1C(=O)NC2(CCCCCC2)C1=O)NC(=O)NCc1ccco1	-4	0	70*	-1	71*	12	AS interf DR=>7.2
SMILES	TEAD-YAP inh	FBW7 act	MITF inh	GPR151 activ	MITF confirm	AS interf ctr	others
COc1cc(Nc2cc(-c3ccc(C(=O)N4CCN(C)CC4)cc3)ncn2)cc(OC)c1OC	7	0	4	1	.	.
COC(=O)c1ccccc1OCCCCN1CC(C)OC(C)C1 (stereo unspecified)	1	0	63*	0	1	14
CC1CC(C)(C)N(C(=O)CN2CCN(C)CC2)c2ccccc21 (stereo unspecified)	12	1	81*	-2	5	14
CCn1c(SCC(=O)Nc2ccc(NC(=O)C(C)(C)C)cc2)nnc1-c1ccncc1	7	0	-1	-1	.	.
COc1ccc(-c2cc(C(F)(F)F)nc(S(=O)(=O)CCCC(=O)Nc3ccc(F)c(Cl)c3)n2)cc1OC	1	0	76*	0	-6	6
O=C(O)c1cccc(NS(=O)(=O)c2cccc(C(=O)Nc3ccccc3)c2)c1	4	0	51*	1	12	-1

Screens deposited in PubChem BioAssay by The Scripps Research Institute Molecular Screening Center.
